Holding throughout (assay): PBM binding z-score (relative to random genomic background probes); higher = stronger binding; sequences stand for … in GC…GCGATTGACAGCGTAGAATGAAGG
Assay [1] deals with RARb homodimer (NR concentration 270 nM). A digest of the protocol:
(§1)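 Probes were double-stranded and carried 34-nt variable regions with direct-repeat seeds, single-nucleotide variants, half-site ablations and random human genomic background sequences, printed on custom Agilent 4×180K protein-binding microarrays. Arrays were incubated 1 h with ligand-free nuclear receptor dimers in PBS pH 7.4, 2% milk, 0.02% Triton X-100, 1 mM DTT, 0.2 mg/mL BSA and 0.4 mg/ml salmon testes DNA. Antibodies against each partner (one per run) detected binding, and scanned fluorescence was regression-normalized. Binding z-scores use the random background probes as reference.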

The subject of assay [2] is RARg:RXRa (NR concentration 270 nM, RXRa partner concentration 90 nM). Summed up: as §1
The subject of assay [3] is RARg homodimer (NR concentration 270 nM). Summed up: as §1
In assay [4] the test system is RXRa DBDmut IVT, anti-RXR (DBD mutation: RXRa K156A/R161A, NR concentration 90 nM). A digest of the protocol: as §1
Assay [5] has as its system RXRa homodimer (NR concentration 180 nM). A digest of the protocol: as §1
Assay [6] relates to THRa:RXRa (NR concentration 90 nM, RXRa partner concentration 90 nM). Summed up:
as §1

Assay [7] has as its system THRa homodimer (NR concentration 90 nM). Summed up: as §1
Assay [8] deals with VDR homodimer (NR concentration 270 nM). Summed up: as §1

For ACTAGTTGGTCAGCTGAGGTCACACAAAATTCGG, the PBM binding z-score is 4.3 in assay [1]; 4.32 in assay [2]; 4.78 in assay [3]; 1.52 in assay [4]; 4.23 in assay [5]; 5.01 in assay [6]. In addition, the PBM binding z-score in assay [7] came to 5.35; in assay [8], 3.83.
With CCTACTGGGCCAAAGGTCATTGACTCCAATGCTC, the PBM binding z-score is 4.46 in assay [1]; 5.6 in assay [2]; 4.61 in assay [3]; 1.6 in assay [4]; 6.03 in assay [5]; 3.38 in assay [6]. Further, the values for the PBM binding z-score in assay [7] and in assay [8] were 0.707 and 1.82, respectively.
CTAACTAGGTCACAGAGGTCAAAGTCCGTGCGTA: the PBM binding z-score came to 5.46 in assay [1]; 7.35 in assay [2]; 7.81 in assay [3]; 3.52 in assay [4]; 7.99 in assay [5]; 4.64 in assay [6]. For the same sequence, the values for the PBM binding z-score in assay [7] and in assay [8] were 3.13 and 7.07, respectively.
With CAAACTAGGTCAAAGGTCAAGGTCGAGCCAACCA, the PBM binding z-score was 5.8 in assay [1]; 8.92 in assay [2]; 7.7 in assay [3]; 3.18 in assay [4]; 9.96 in assay [5]; 4.92 in assay [6]. Moreover, the results for the PBM binding z-score in assay [7] and in assay [8] were 2.98 and 3.42, respectively.
Consider CGAACAAGGTCAAAGGACAGTGAAAGGCGACGTA, for which the PBM binding z-score was determined as 3.95 in assay [1]; 5.92 in assay [2]; 5.92 in assay [3]; 3.59 in assay [4]; 5.76 in assay [5]; 3.57 in assay [6]. The PBM binding z-score in assay [7] worked out at 1.54; in assay [8], 2.26.
Turning to CGAACTAGGTCAACGGACAGTGAAAGGCGACGTA, the PBM binding z-score in assay [1] came to 2.82; in assay [2], 4.11; in assay [3], 4.8; in assay [4] it was 1.34; in assay [5], 3.39; in assay [6], 2.36. Besides, the PBM binding z-score in assay [7] was 0.45; in assay [8], 0.394.
For CCTACTGGGCCAAGGTCATAGATCAGTCAAAGCA, the PBM binding z-score in assay [1] stood at 3.17; in assay [2] it was 3.62; in assay [3], 2.88; in assay [4], 0.741; in assay [5], 3.51; in assay [6], 3.38. Further, the PBM binding z-score is 2.25 in assay [7] and 1.92 in assay [8].
